# Source: PubChem BioAssay AID504843 (Broad Institute, 2011)
# Out of some 1,200 compounds screened, about 360 (30%) were called active. A selection follows. Potency and affinity values are given separately. A number with no mark means an inactive call. How the calls were made is not given here.
# Assay: bacterial growth inhibition, dose response, counter-screen, BacTiter-Glo luminescence, cherry-picked samples (AID 504843);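 further: growth measured after 8 h incubation at 30 °C; 0% = median of sample compound wells and -100% = antibiotic control wells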
# Conditions: BacTiter-Glo ATP luminescence; series mostly up to 15 µM; activity change, negative = inhibition: at the top concentration
row,Structure (SMILES),"activity change, negative = inhibition"
1,COc1ccc(N=Cc2nc(-c3ccccc3)oc2OC(=O)c2ccccc2)cc1,-13.6%
2,CCNc1nc(OC)nc(Oc2ccc(=O)n(-c3ccccc3)n2)n1,-3.84%
3,Clc1ccc(-c2csc(-c3cccnc3)n2)s1,-5.66%
4,Nc1nc2ccc([N+](=O)[O-])c(N)c2s1,5.18%
5,CCSC(=O)NC12CC3CC(CC(C3)C1)C2,10.9%
6,O=C(CSc1nc2ccccc2c(=O)n1CCCN1CCOCC1)Nc1ccc2c(c1)OCO2,-1.96%
7,O=C(O)c1ccccc1-c1nc2ccccc2c(=O)n1O,-15.3%
8,CN(C(=O)COC(=O)CNC(=O)C12CC3CC(CC(C3)C1)C2)C1CCS(=O)(=O)C1 (stereo unspecified),14.9%
9,N#CC1=C2SCC(O)(c3ccccc3)N2C(=O)CC1c1ccccc1F (stereo unspecified),12.5%
10,COc1ccc(C2CC(=O)Nc3n[nH]c(-c4ccccc4)c32)cc1OC (stereo unspecified),2.24%
11,COc1cc2c(cc1OC)C(c1cccc(F)c1)CC(=O)N2 (stereo unspecified),-5.4%
12,Cc1csc(N2CCCC2c2nc3cc(C(F)(F)F)ccc3n2CCOCCO)n1 (stereo unspecified),4.33%
13,CN1C2CCC1CC(NS(=O)(=O)c1cc(Cl)c(Cl)cc1Cl)C2 (stereo unspecified),25.6%
14,CN(C)c1ccc(C(=O)n2nnc3ccccc32)cc1,-16.1%
15,CC(C)(C)c1ccc(C(=O)O)c(C(=O)c2ccc(C(=O)O)cc2)c1,-10.4%
16,Nc1nnc(-c2cn(-c3ccccc3)nc2-c2ccc(Cl)cc2)o1,11.4%

row,Structure (SMILES),"activity change, negative = inhibition"
1,COc1ccc(CNC(=O)Cn2nnc(-c3ccc(NC(=O)C4CCCCC4)cc3)n2)cc1,-14.9%
2,Cc1cccc(CNC(=O)C2CCCN(c3nn4c(=O)cc(C)nc4s3)C2)c1 (stereo unspecified),10.7%
3,CCc1ccc(NS(=O)(=O)c2ccc3[nH]cc(C(=O)N4CCCCC4)c(=O)c3c2)cc1,11.8%
4,C/C(=N\NC(=O)c1cccc(O)c1)c1cccc(NC(=O)c2ccc(F)cc2)c1,-11.8%
5,CCOC(=O)CNS(=O)(=O)Cc1ccccc1,2.54%
6,CC(=O)NCC(=O)OCC(=O)c1ccc(C)cc1,-4.08%
7,CCCCCn1c(CNC(=O)c2cccs2)nc2ccccc21,0.73%
8,Cc1cccc(NC(=S)NC(C)CCc2ccccc2)c1 (stereo unspecified),8.6%
9,CCOC(=O)c1c2c3c(c(Cl)ccc3[nH]c1=O)C(=O)c1ccccc1-2,-22.5%
10,CCc1ccccc1NC(=O)CSc1nnc(-c2ccco2)n1N,13.7%
11,Clc1ccccc1-c1ccc2ncnc(NCc3cccnc3)c2c1,11.5%
12,Cc1ccc(S(=O)(=O)Nc2ccnc(-c3cccnc3)n2)cc1,-4.2%
13,Cc1ccc(/C=N/NC(=O)c2ccc(Cn3cc([N+](=O)[O-])cn3)o2)cc1,12.9%
14,CC(C)(C)OC(=O)N[C@@H](Cc1ccccc1)[C@H](O)c1ccco1,11.6%
15,CCCc1cc(=O)oc2cc(OCC(=O)N(C)C)c(Cl)cc12,0.057%
